Source: PubChem
MITF inh = MITF inhibitors, primary screen, biochemical, AlphaScreen, human; Microphthalmia-associated transcription factor (Homo sapiens), O75030; AlphaScreen MITF homodimerization, bead proximity signal; inhibition, % at 2.6 µM; 0.91% of 650,000 active; in the data active means inhibition above about 50%
GPR151 activ = activators of human GPR151, primary screen, cell-based, PathHunter beta-arrestin, luminescence; G-protein coupled receptor 151 (Homo sapiens), Q8TDV0; PathHunter beta-arrestin GPR151 cells; activation, % at 11.2 µM; 1% of 650,000 active; in the data active means activation above about 4.9%
FBW7 activator = FBW7 E3 ligase activators, primary screen, biochemical, AlphaScreen, human; AlphaScreen FBW7–phospho-cyclin E peptide binding, activator screen; normalized activity (activation), % at 26.1 µM; 0.13% of 650,000 active; in the data active means normalized activity above about 1.9%;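 further: purified mutant Fbw7 with reduced substrate affinity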
Target sequence (Q969H0 whole entry, looked up): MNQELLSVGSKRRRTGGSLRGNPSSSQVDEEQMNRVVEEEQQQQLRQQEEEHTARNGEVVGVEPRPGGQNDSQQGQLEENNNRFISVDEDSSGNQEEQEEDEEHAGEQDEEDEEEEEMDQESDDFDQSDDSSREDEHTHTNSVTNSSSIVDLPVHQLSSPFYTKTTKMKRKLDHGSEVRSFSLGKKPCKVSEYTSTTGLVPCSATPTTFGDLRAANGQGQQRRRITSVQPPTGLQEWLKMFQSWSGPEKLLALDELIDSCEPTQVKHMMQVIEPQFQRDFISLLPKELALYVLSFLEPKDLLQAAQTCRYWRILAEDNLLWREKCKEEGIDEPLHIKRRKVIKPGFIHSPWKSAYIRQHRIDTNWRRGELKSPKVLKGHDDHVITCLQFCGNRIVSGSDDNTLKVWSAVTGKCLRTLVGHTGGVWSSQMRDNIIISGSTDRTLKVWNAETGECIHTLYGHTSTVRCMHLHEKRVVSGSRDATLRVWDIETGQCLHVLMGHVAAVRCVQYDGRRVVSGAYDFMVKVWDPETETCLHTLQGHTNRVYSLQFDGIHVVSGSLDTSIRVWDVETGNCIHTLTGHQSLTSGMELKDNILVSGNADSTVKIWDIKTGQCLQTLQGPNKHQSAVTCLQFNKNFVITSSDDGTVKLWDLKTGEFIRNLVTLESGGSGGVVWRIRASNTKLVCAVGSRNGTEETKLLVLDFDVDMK
TEAD-YAP block = TEAD-YAP interaction inhibition, primary screen, TEAD-YAP interaction inhibitor project, luminescence, HEK-TIYL cells. TEAD-Gal4/YAP UAS-luciferase luminescence. AID 1259422, 2018. inhibition, % at 9.12 µM. 1.4% of 640,000 active; in the data active means inhibition above about 32%
MITF inh conf = MITF inhibitors, retest of hits, confirmation, biochemical, AlphaScreen, triplicate; AID 1259372, 2018; AlphaScreen MITF homodimerization, biotin/His-MITF beads; inhibition, % at 2.6 µM; 16% of 4,700 active; shares compounds with MITF inh;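 active means inhibition above a cutoff derived from the DMSO control wells, cut at about 28% in these data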;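 further: inhibitors lower the bead chemiluminescence by keeping MITF from dimerizing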
AlphaScreen DR = AlphaScreen optical interference compounds, dose response, counter-screen, biochemical, HTS | shares compounds with MITF inh | AlphaScreen optical interference counterscreen, cell-free | IC50, µM | 6% of 480 active | AID 1259373, 2018; call rule not given here
AlphaScreen intf2 = AlphaScreen optical interference compounds, counter-screen for MITF inhibitor project, biochemical, triplicate; AID 1259376, 2018; inhibition, % at 2.6 µM; LysRS AlphaScreen counterscreen, signal interference; 7.6% of 4,700 active; shares compounds with MITF inh;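 active means inhibition above a cutoff derived from the DMSO control wells, cut at about 30% in these data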
Large screens that a line does not name were inactive (follow-up assays come after a bar, where shown). In the library only some 3.4% were active in any assay of this set; here they are far more common.

Cn1c(=O)c2ccccc2n2c(SCC(=O)NC3CCCCC3)nnc12	MITF inh 72.6 | MITF inh conf inactive | AlphaScreen intf2 inactive
c1ccc(Oc2ccc(Nc3nc(N4CCc5ccccc5C4)nc4c3ncn4C3CCCCC3)cc2)cc1	none
CC(=O)n1c2c(c3ccccc31)OC(N)=C(C#N)C2c1cccc([N+](=O)[O-])c1 (stereo not given)	MITF inh 57.8 | MITF inh conf inactive | AlphaScreen intf2 inactive
CCCOc1cccc(OCCN2CCN(CC)CC2)c1	MITF inh 79 | MITF inh conf inactive | AlphaScreen intf2 inactive
CCOC(=O)c1c(/N=c2\oc3ccccc3cc2C(=O)Nc2ccccc2)sc2c1CCCC2	none
O=C(c1cccnc1)N1CCN(Cc2ccc(F)cc2)CC1	MITF inh 79 | MITF inh conf inactive | AlphaScreen intf2 inactive
O=C(c1ccc([N+](=O)[O-])cc1)N1CCN(Cc2ccccn2)CC1	MITF inh 64 | MITF inh conf inactive | AlphaScreen intf2 inactive
N#CC1=c2/c(=C/c3ccco3)c(N)c(C#N)n2C(=O)C(c2ccco2)S1 (stereo not given)	MITF inh 68.0 | MITF inh conf 47.3 | AlphaScreen DR inactive | AlphaScreen intf2 inactive
O=C1c2cccc3cccc(c23)C(=O)N1Cc1ccco1	none
Cc1cc(NC(=O)CN2CCOCC2)c2ccccc2n1	none
CCSc1nnc(NC(=O)Cc2cccc3ccccc23)s1	none
O=C(O)CNc1nc2ccccc2s1	none
CCOC1(OCC)N=C(N)C2(C#N)C(c3cccc(C)c3)C12C#N (stereo not given)	MITF inh 56 | MITF inh conf inactive | AlphaScreen intf2 inactive
CCN1CCN(CCCCOc2ccccc2OC(C)C)CC1	MITF inh 50.8 | MITF inh conf inactive | AlphaScreen intf2 inactive
CCOC(=O)c1ccc2c(c1)C1C=CCC1C(c1ccc(F)cc1)N2 (stereo not given)	none
Cc1cccc(Cl)c1OCCOCCNCCN	MITF inh 60.7 | MITF inh conf inactive | AlphaScreen intf2 inactive
Cc1ccc(-n2c(=O)c(C#N)cc3c(=O)n4ccccc4nc32)c(C)c1	none
COc1ccc(-c2nc3ccc(C(=O)NCCOc4ccccc4)cc3s2)cc1	none
CC(=O)c1cccc(OCCCCOc2cccc(C(C)=O)c2)c1	none
COc1ccc(CN2CCN(Cc3ccccc3OC)CC2)c(OC)c1	MITF inh 78 | MITF inh conf inactive | AlphaScreen intf2 inactive
O=C(CCN1C(=O)c2ccccc2C1=O)CN1CCC(Cn2cnc3ccccc32)CC1	MITF inh 59 | MITF inh conf inactive | AlphaScreen intf2 inactive
CSc1ccccc1NC(=O)c1cnn2c(C(F)(F)F)cc(-c3cccs3)nc12	MITF inh 75 | MITF inh conf inactive | AlphaScreen intf2 inactive
COc1ccc(N(C2=NCCCS2)S(=O)(=O)c2ccc(OC)cc2)cc1	MITF inh 55.7 | MITF inh conf inactive | AlphaScreen intf2 inactive
COc1ccc(CN2CCN(Cc3ccccc3F)CC2)c(OC)c1	MITF inh 81 | MITF inh conf inactive | AlphaScreen intf2 inactive
C=CCc1cc(OC)ccc1OCCCCn1cncn1	MITF inh 76 | MITF inh conf inactive | AlphaScreen intf2 inactive
O=C(Nc1ccc2c(c1)OCO2)c1cnc(NCCN2CCOCC2)s1	MITF inh 51.6 | MITF inh conf inactive | AlphaScreen intf2 inactive
Cc1ccc2c(c1)NC(=O)C(CC(=O)NCc1cccs1)O2 (stereo not given)	none
O=Cc1ccc(OCCCN2CCN(Cc3ccccc3)CC2)cc1	MITF inh 57 | MITF inh conf inactive | AlphaScreen intf2 inactive
COc1ccc(CNC(=O)C2CC(=O)N(c3ccc(F)cc3)C2)cc1 (stereo not given)	none
CCSC1=C(C#N)C(c2cccc([N+](=O)[O-])c2)CC(=O)N1 (stereo not given)	none
CCCCCCCNC(=O)COc1ccc2c(c1)C(=O)CC(C)(C)O2	none
CC1CCN(Cc2ccc(O)c3ncccc23)CC1	MITF inh 83, TEAD-YAP block 41 | MITF inh conf 97 | AlphaScreen intf2 100
O=C(C[n+]1ccc2ccccc2c1)c1ccc2c(c1)OCCO2	none
Cc1cc(NC2CCCCC2)nc(-c2ccccc2O)n1	MITF inh 79.5 | MITF inh conf inactive | AlphaScreen intf2 inactive
